Screening results from PubChem BioAssay.
C2C12 statin = suppressors of simvastatin-induced myotoxicity in C2C12 myotubes; ATP luminescence, 48 h; scaled: DMSO 0, geranylgeraniol control 100; rescue of ATP level, % at 7.49 µM; hit rate 0.78% among 330,000; AID 602340;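 active = mean ATP rescue above about 67%, or every replicate alone reaching that limit, limit read from the data, passing the limit was not always enough; inconclusive = no clear call, values can overlap the other calls; inactive = mean under the limit and some replicate under it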;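 note: myotubes were challenged with 10 µM simvastatin during compound exposure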
AI-2 QS mod = modulators of Vibrio harveyi AI-2 quorum sensing system | Vibrio harveyi JMH597 AI-2 luminescence/OD600 ratio, 9 h; stronger effect = lower value; strain lacks LuxN and CqsS sensors; 0 = neutral-control median | activity change, % at 7.5 µM | hit rate 0.4% among 300,000; in the data active = activity change below about -75%, passing the limit was not always enough; inconclusive = no clear call, values can overlap the other calls;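 note: luminescence divided by OD600 gain over 9 h not by final OD600 alone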
PGC1a acetyl inh = modulators of PGC1a acetylation; U2OS PGC1a acetylation, AlphaScreen anti-acetyl-lysine; with virally co-expressed GCN5 acetyltransferase; inhibition, % at 15.6 µM; hit rate 0.17% among 350,000;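 active = every replicate shows inhibition of at least 40%; inconclusive = mean inhibition at least 40% but some replicate below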;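 note: 0% = neutral control wells and 100% = positive control wells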
HIF activator = HIF pathway transcriptional activation. U2OS HRE-luciferase reporter, luminescence; normalized: DMSO 0%, desferrioxamine 100%. activation, % at 7.5 µM (by protocol). hit rate 0.32% among 300,000. AID 1910;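 active = mean activation of at least 10% of the iron chelator positive control signal, with at least half of replicates also reaching 10%; inconclusive = mean and replicate majority disagree about reaching 10%; inactive = mean and most replicates under 10%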
Rce1 inh = blocks yeast Ras-converting enzyme; calls only; yeast membranes, quenched prenylated peptide cleavage fluorescence; Q03530; AID 2563; hit rate 0.27% among 290,000;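 active = fall in fluorescence gain of 50% or more versus controls, with final raw signal at or below 3038400; inconclusive = same 50% fall but final raw signal above 3038400; inactive = fall in fluorescence gain under 50%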;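 note: plate controls were neutral control wells for no effect and wells lacking membranes for full effect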
Target sequence (Q03530 whole entry, looked up): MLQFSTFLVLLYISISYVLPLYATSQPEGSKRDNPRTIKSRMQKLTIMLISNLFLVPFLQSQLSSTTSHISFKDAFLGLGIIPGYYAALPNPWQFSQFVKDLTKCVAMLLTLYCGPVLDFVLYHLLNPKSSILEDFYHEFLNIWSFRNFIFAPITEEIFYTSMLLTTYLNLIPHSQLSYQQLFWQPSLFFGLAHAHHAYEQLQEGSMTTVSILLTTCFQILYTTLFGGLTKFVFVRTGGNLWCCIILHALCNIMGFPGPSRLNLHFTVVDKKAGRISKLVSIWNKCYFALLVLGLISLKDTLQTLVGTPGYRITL
* marks the source's active call; other numbers are inactive results; i = inactive; ? = inconclusive; / = not tested or not shown; + = active, no number. Compounds with a hit are over-represented: about 1.3% of the library has one in this group of screens.

SMILES	C2C12 statin	AI-2 QS mod	PGC1a acetyl inh	HIF activator	Rce1 inh
Cc1cccc(/C=N/NC(=O)c2c(-c3ccccc3)noc2C)c1O	5	35	/	16*	/
O=C(Nc1ccc(S(=O)(=O)Nc2ccccn2)cc1)c1cccc(Br)c1	-2	-81*	3	-1	i
CCN1CCN(c2cc3c(cc2F)c(=O)c(S(=O)(=O)c2ccccc2)cn3C)CC1	9	0	-8	0	i
CCc1cc(=O)oc2c(C)c(OCC(=O)NC3CC(C)(C)NC(C)(C)C3)ccc12	-5	17	-1	0	i
O=C(N/N=C/c1c[nH]c2ccccc12)c1cc(-c2ccc3ccccc3c2)n[nH]1	/	-79*	/	0	i
Cc1cc(SCC(=O)N/N=C/c2ccc(O)c(O)c2O)c(C)cc1Br	6	0	/	36*	i
CCC(OC(=O)c1cccs1)C(=O)NCc1ccco1 (configuration not stated)	102*	20	7	0	i
CC1(c2ccc(OC(F)F)cc2)NC(=O)N(CC(=O)Nc2ccc(S(N)(=O)=O)cc2)C1=O (configuration not stated)	/	-14	/	-20	i
C[C@@H]1CN([C@H](C)CO)C(=O)Cc2cc(NC(=O)c3ccncc3)ccc2O[C@@H]1CN(C)Cc1ccc(Cl)c(Cl)c1	70*	/	-12	/	/
C#Cc1ccc([C@H]2C=C(C(=O)Nc3ccccc3)O[C@@H](OCCCCO)C2)cc1	/	/	-6	/	/
C[C@H]1CN([C@@H](C)CO)C(=O)c2cccc(NC(=O)Nc3ccccc3)c2O[C@H]1CN(C)Cc1ccc(-c2ccccc2)cc1	22	/	3	/	/
Cc1ccc(C2C3=C(CC(C)(C)CC3=O)Nc3n[nH]c(C)c32)cc1 (configuration not stated)	44	17	-32	1	i
Cc1nc(NC(=O)c2ccc(-c3cc4ccccc4oc3=O)cc2)ccc1Br	/	10	/	0	i
COc1ccc(N2COC3c4cccc5cccc(c45)C32)cc1 (configuration not stated)	88*	20	7	0	/
COc1cc(CNCCN2CCOCC2)ccc1OCc1ccc(Cl)cc1Cl	-45	0	101*	0	i
C[C@H](NC(=O)C[C@H]1CC[C@H](NS(=O)(=O)c2cccc(F)c2)[C@@H](CO)O1)c1ccccc1	-14	/	-6	/	/
Cn1cc(Cl)c(C(=O)Nc2cnn(Cc3ccc(F)cc3)c2)n1	/	-81*	-1	4	i
O=C(N/N=C/c1ccco1)C1CC1	/	21	/	0	i
C=CCOc1nc(-c2ccccc2Cl)nc2ccccc12	/	-1	-1	63*	i
CC(=O)N(C)C[C@@H]1Oc2cc(C#CCC(C)C)ccc2S(=O)(=O)N([C@@H](C)CO)C[C@H]1C	-15	/	9	/	/
O=C(Nc1ccc(-c2nc3ncccc3o2)cc1)c1ccc([N+](=O)[O-])o1	226*	21	/	0	i
C[C@H]1CN([C@@H](C)CO)C(=O)c2cc(NC(=O)C3CCCCC3)ccc2O[C@H]1CN(C)Cc1ccc(Cl)c(Cl)c1	-31	/	8	/	/
O=C1C=C(c2ccccc2)CC(c2cccs2)C1n1cnc([N+](=O)[O-])c1 (configuration not stated)	/	-6	19	48*	i
O=S(=O)(c1ccccc1)N(Cc1ccccc1)c1ccccn1	-2	-7	-1	0	i
CC1(c2nnc(-c3cccc(Cl)c3)o2)CC(c2cccc(F)c2)=NO1 (configuration not stated)	/	-2	15	1	+
SMILES	C2C12 statin	AI-2 QS mod	PGC1a acetyl inh	HIF activator	Rce1 inh
O=c1oc(-c2ccc(F)cc2)nc2ccsc12	-1	10	4	0	i
C[C@@H]1CN([C@H](C)CO)C(=O)c2cc(NS(C)(=O)=O)ccc2O[C@@H]1CN(C)S(=O)(=O)c1ccc(F)cc1	-19	/	1	/	/
C#CCN([C@H](/C=C/C1CC1)[C@@H](O)Cc1ccccc1)[C@@H](Cc1ccccc1)C(=O)OC	/	/	-48	/	/
O=C1/C(=C/c2ccncc2)CCC/C1=C\c1ccncc1	250*	3	78*	-3	i
C=CCc1c(C)[nH]c2ccc(C)cc2c1=O	95*	17	-1	2	i
COc1cccc(-c2cn(CC[C@H]3CC[C@H](NC(C)=O)[C@@H](CO)O3)nn2)c1	-2	/	-5	/	/
COc1ccc2c3c(n(C)c2c1)[C@@H](CO)N(Cc1ccccc1OC)CC31CCN(C(=O)C2CC2)CC1	/	/	-6	/	/
C[C@@H]1CN([C@@H](C)CO)C(=O)c2cc(NC(=O)c3ccncc3)ccc2O[C@@H]1CN(C)S(=O)(=O)c1cn(C)cn1	-8	/	10	/	/
CCN(CC)CCn1c2ccccc2c2cnc(N)c(C#N)c21	/	12	28	25*	i
O=C(O)c1ccc(N/N=C/c2cn(Cc3ccccc3F)c3ccccc23)cc1	-25	-3	-6	1	+
Cc1ccc2nc(Cl)c(C3CC(c4cccs4)=NN3C(=O)CCCC(=O)O)cc2c1 (configuration not stated)	/	19	/	1	+
CCCCn1c(/C=N/Nc2nc3ccccc3[nH]2)nc2ccccc21	/	14	/	69*	i
CCCNC(=O)C(CC)NC(=O)c1ccc(C#N)cc1 (configuration not stated)	19	/	-4	/	/
COCCNC(=O)C[C@@H]1C[C@H]2c3cc(NC(=O)Nc4ccccc4F)ccc3O[C@H]2[C@@H](CO)O1	-8	/	-3	/	/
Cc1ccc(S(=O)(=O)Nc2ccc3c(c2)CC(=O)N([C@@H](C)CO)C[C@@H](C)[C@H](CN(C)Cc2ccc(Cl)c(Cl)c2)O3)cc1	74*	/	-8	/	/
COc1cc(/C=N/NC(=O)c2cncc(Br)c2)cc([N+](=O)[O-])c1O	53	-202*	2	0	i
C[C@@H]1CN([C@@H](C)CO)C(=O)c2cccc(NC(=O)c3ccc(-c4nccs4)cc3)c2O[C@@H]1CN(C)C(=O)Nc1ccc2c(c1)OCO2	-1	/	-16	/	/
O=C(Nc1ccc(Cl)cc1)Nc1csc([N+](=O)[O-])c1	/	-83*	11	2	i
Cc1ccc(-c2noc(CCCOc3ccc(Cl)cc3Cl)n2)cc1	6	16	-4	0	i
CCOC(=O)c1ccc(OCCOc2ccccc2C)cc1	-3	1	2	1	i
C[C@@H]1CN([C@@H](C)CO)C(=O)Cc2cc(N(C)C)ccc2O[C@H]1CN(C)Cc1ccc(Cl)c(Cl)c1	36	/	0	/	/
COCC(=O)N1CC2(C1)CN(C(=O)Nc1ccccc1F)[C@@H](CO)c1c2c2ccc(OC)cc2n1C	/	/	-8	/	/
OCCN(CCO)c1ccc2ccccc2c1	21	16	/	0	+
COc1ccc2c3c(n(C)c2c1)[C@@H](CO)N(Cc1ccccc1)CC31CCN(CC2CC2)CC1	/	/	-15	/	/
CC(C)(C)c1ccc(OCC(=O)Nc2ccncc2)c(Br)c1	-33	19	4	4	i
